Measurements reported in paper PMC7862700, “An all-to-all approach to the identification of sequence-specific readers for epigenetic DNA modifications on cytosine”.

Tests used:
Assay in all cases: DAPPL (digital affinity profiling via proximity ligation, sequencing); 10 mM Tris-HCl pH 7.5, 50 mM NaCl, 1 mM DTT, 4% glycerol, room temperature, 30 min; GST-TFs on glutathione beads, 16-mer random dsDNA library, 0.1% formaldehyde crosslink after washing; high values mean tight binding
Conditions in all cases: protein: recombinant; tags: N-terminal GST; dsDNA, one strand shown
[1] = biological target: T1, FLI1 (Homo sapiens, UniProt Q01543 1-452)
T1 sequence: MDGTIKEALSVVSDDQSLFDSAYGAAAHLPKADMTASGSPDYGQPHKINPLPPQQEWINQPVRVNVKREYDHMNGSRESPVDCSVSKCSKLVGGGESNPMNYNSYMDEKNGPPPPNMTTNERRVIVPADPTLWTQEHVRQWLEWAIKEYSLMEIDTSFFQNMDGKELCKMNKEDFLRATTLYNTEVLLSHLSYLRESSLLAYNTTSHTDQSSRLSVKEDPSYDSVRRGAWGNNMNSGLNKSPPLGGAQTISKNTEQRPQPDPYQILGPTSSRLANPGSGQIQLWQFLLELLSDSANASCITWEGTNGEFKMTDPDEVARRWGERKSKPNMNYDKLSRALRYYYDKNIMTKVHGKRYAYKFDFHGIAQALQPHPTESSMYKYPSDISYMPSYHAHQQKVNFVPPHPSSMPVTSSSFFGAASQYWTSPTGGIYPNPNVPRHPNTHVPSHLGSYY
Procedure, shortened: (§1)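 After expression in yeast as GST fusions, human transcription factors were bound to glutathione beads, DNA-barcoded and mixed with a tag-only sample. The pools were incubated with 200 nmole of a 16-mer random double-stranded DNA library in Tris/NaCl/DTT/glycerol buffer (30 min, room temperature), washed and crosslinked with 0.1% formaldehyde. Proximity ligation with BsaI/T4 ligase ran for 1 h at 37 °C, before PCR amplification and sequencing on an Illumina NextSeq500. Binding signal is a hexamer's read frequency for a factor divided by its frequency for the tag-only sample.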

[2] = biological target: T2, ELK1 (Homo sapiens, UniProt P19419 1-428)
T2 sequence: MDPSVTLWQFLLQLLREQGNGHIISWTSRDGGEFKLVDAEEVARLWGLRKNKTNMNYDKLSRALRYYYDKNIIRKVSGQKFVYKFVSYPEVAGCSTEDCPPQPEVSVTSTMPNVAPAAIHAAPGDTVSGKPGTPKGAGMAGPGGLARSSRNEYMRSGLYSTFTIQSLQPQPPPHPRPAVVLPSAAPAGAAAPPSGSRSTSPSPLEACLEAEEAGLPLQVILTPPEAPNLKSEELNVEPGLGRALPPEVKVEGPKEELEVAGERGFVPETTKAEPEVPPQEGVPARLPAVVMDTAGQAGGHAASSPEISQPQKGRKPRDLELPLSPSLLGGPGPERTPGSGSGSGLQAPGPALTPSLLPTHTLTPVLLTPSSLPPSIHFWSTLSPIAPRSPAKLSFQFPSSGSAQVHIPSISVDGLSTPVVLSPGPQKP
Procedure, shortened: as §1

[3] = biological target: T3, GABPA (Homo sapiens, UniProt Q06546 1-454)
T3 sequence: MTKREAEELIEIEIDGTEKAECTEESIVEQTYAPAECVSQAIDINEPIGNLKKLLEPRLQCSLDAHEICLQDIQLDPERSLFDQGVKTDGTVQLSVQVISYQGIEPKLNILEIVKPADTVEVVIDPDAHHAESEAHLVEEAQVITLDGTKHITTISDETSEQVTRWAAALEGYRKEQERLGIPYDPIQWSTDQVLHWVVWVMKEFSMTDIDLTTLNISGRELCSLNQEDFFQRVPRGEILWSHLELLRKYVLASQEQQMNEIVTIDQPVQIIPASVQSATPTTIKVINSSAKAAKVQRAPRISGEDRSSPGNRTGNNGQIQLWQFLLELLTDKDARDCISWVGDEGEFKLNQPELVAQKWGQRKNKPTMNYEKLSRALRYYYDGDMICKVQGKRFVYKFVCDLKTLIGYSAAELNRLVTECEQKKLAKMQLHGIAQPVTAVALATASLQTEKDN
Procedure, shortened: as §1

[4] = biological target: T4, ERG (Homo sapiens, UniProt P11308 1-479)
T4 sequence: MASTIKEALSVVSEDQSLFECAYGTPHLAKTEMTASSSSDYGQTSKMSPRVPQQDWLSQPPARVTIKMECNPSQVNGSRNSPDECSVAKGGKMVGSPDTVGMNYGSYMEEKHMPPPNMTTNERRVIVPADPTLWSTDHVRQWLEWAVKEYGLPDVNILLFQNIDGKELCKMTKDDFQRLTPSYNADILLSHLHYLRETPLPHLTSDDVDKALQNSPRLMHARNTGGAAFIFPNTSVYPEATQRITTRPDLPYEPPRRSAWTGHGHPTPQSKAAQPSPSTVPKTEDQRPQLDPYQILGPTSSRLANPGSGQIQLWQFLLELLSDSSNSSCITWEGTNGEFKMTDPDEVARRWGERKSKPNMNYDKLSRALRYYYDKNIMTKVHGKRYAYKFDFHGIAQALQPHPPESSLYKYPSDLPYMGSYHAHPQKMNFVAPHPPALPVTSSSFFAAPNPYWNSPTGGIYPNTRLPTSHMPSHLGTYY
Procedure, shortened: as §1

[5] = biological target: ELF1 (Homo sapiens, UniProt P32519 1-619)
Chain of ELF1 (P32519 whole entry): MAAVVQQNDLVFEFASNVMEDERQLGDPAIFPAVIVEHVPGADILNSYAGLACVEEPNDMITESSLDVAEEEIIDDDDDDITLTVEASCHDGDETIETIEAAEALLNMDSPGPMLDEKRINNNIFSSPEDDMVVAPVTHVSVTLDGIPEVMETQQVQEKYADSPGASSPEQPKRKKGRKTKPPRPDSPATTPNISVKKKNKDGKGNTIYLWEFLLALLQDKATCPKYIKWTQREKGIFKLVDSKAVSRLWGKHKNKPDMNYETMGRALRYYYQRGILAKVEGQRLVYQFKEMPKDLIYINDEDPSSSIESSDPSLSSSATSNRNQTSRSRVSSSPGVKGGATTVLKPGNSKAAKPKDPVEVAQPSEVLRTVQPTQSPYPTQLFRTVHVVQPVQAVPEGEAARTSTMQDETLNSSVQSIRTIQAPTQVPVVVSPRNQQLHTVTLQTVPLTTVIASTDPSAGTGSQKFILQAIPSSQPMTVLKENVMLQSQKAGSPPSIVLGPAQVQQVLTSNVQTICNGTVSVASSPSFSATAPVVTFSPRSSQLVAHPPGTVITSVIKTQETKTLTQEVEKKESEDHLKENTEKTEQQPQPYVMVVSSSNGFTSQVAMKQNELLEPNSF
Procedure, shortened: as §1

[6] = biological target: T5, EHF (Homo sapiens, UniProt Q9NZC4 1-300)
T5 sequence: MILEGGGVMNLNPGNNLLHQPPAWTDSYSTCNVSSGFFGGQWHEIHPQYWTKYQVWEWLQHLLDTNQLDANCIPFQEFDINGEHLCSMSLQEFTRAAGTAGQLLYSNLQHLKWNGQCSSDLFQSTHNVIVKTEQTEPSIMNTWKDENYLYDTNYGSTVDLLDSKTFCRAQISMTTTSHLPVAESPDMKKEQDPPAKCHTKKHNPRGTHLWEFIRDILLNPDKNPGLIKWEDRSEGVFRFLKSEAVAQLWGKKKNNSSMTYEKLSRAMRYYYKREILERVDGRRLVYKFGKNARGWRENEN
Procedure, shortened: as §1

[7] = biological target: SPI1 (Homo sapiens, UniProt P17947 1-270)
Procedure, shortened: as §1

[8] = biological target: SPIB (Homo sapiens, UniProt Q01892 1-262)
Chain of SPIB (Q01892 whole entry): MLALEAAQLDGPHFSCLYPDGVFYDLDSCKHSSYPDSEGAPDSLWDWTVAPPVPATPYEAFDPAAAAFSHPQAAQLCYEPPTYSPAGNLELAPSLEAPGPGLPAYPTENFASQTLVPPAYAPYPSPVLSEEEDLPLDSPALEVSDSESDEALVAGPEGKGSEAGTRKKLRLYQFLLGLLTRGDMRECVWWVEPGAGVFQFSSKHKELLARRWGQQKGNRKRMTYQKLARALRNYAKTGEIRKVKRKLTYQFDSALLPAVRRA
Procedure, shortened: as §1

[9] = biological target: T6, ELK3 (Homo sapiens, UniProt P41970 1-407)
T6 sequence: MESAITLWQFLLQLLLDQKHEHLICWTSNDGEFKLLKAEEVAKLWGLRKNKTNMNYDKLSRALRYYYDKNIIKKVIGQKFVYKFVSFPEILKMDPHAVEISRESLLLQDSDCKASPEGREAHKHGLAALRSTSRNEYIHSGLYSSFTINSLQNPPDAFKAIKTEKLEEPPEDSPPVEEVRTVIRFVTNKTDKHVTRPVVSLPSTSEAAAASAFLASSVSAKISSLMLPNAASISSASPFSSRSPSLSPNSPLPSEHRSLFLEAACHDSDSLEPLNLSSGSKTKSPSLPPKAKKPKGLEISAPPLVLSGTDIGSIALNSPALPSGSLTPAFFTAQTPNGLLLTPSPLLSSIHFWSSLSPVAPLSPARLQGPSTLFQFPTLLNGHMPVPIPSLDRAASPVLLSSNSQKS
Procedure, shortened: as §1

Sequence	binding signal [1]	binding signal [2]	binding signal [3]	binding signal [4]	binding signal [5]	binding signal [6]	binding signal [7]	binding signal [8]	binding signal [9]
TTCCTA	1.82 fold enrichment (6-mer frequency, TF over GST control)	1.72 fold enrichment (6-mer frequency, TF over GST control)	1.55 fold enrichment (6-mer frequency, TF over GST control)	1.78 fold enrichment (6-mer frequency, TF over GST control)	1.63 fold enrichment (6-mer frequency, TF over GST control)	1.59 fold enrichment (6-mer frequency, TF over GST control)	1.7 fold enrichment (6-mer frequency, TF over GST control)	1.93 fold enrichment (6-mer frequency, TF over GST control)	1.74 fold enrichment (6-mer frequency, TF over GST control)
ACCCAT	1.18 fold enrichment (6-mer frequency, TF over GST control)	1.21 fold enrichment (6-mer frequency, TF over GST control)	1.33 fold enrichment (6-mer frequency, TF over GST control)	1.23 fold enrichment (6-mer frequency, TF over GST control)	1.25 fold enrichment (6-mer frequency, TF over GST control)	1.16 fold enrichment (6-mer frequency, TF over GST control)	1.17 fold enrichment (6-mer frequency, TF over GST control)	1.33 fold enrichment (6-mer frequency, TF over GST control)	1.24 fold enrichment (6-mer frequency, TF over GST control)
ATACAG	1.16 fold enrichment (6-mer frequency, TF over GST control)	1.11 fold enrichment (6-mer frequency, TF over GST control)	1.29 fold enrichment (6-mer frequency, TF over GST control)	1.16 fold enrichment (6-mer frequency, TF over GST control)	1.13 fold enrichment (6-mer frequency, TF over GST control)	1.16 fold enrichment (6-mer frequency, TF over GST control)	1.12 fold enrichment (6-mer frequency, TF over GST control)	1.15 fold enrichment (6-mer frequency, TF over GST control)	1.07 fold enrichment (6-mer frequency, TF over GST control)
TCCCCT	1.59 fold enrichment (6-mer frequency, TF over GST control)	1.66 fold enrichment (6-mer frequency, TF over GST control)	1.61 fold enrichment (6-mer frequency, TF over GST control)	1.72 fold enrichment (6-mer frequency, TF over GST control)	1.74 fold enrichment (6-mer frequency, TF over GST control)	1.67 fold enrichment (6-mer frequency, TF over GST control)	2.29 fold enrichment (6-mer frequency, TF over GST control)	1.8 fold enrichment (6-mer frequency, TF over GST control)	1.86 fold enrichment (6-mer frequency, TF over GST control)
TCAACT	1.31 fold enrichment (6-mer frequency, TF over GST control)	1.31 fold enrichment (6-mer frequency, TF over GST control)	1.34 fold enrichment (6-mer frequency, TF over GST control)	1.31 fold enrichment (6-mer frequency, TF over GST control)	1.31 fold enrichment (6-mer frequency, TF over GST control)	1.35 fold enrichment (6-mer frequency, TF over GST control)	1.36 fold enrichment (6-mer frequency, TF over GST control)	1.3 fold enrichment (6-mer frequency, TF over GST control)	1.22 fold enrichment (6-mer frequency, TF over GST control)
AATTGA	1.18 fold enrichment (6-mer frequency, TF over GST control)	1.19 fold enrichment (6-mer frequency, TF over GST control)	1.2 fold enrichment (6-mer frequency, TF over GST control)	1.16 fold enrichment (6-mer frequency, TF over GST control)	1.15 fold enrichment (6-mer frequency, TF over GST control)	1.25 fold enrichment (6-mer frequency, TF over GST control)	1.16 fold enrichment (6-mer frequency, TF over GST control)	1.2 fold enrichment (6-mer frequency, TF over GST control)	1.27 fold enrichment (6-mer frequency, TF over GST control)
CTAATG	1.34 fold enrichment (6-mer frequency, TF over GST control)	1.22 fold enrichment (6-mer frequency, TF over GST control)	1.26 fold enrichment (6-mer frequency, TF over GST control)	1.18 fold enrichment (6-mer frequency, TF over GST control)	1.23 fold enrichment (6-mer frequency, TF over GST control)	1.28 fold enrichment (6-mer frequency, TF over GST control)	1.26 fold enrichment (6-mer frequency, TF over GST control)	1.26 fold enrichment (6-mer frequency, TF over GST control)	1.46 fold enrichment (6-mer frequency, TF over GST control)
TGCCTC	1.39 fold enrichment (6-mer frequency, TF over GST control)	1.31 fold enrichment (6-mer frequency, TF over GST control)	1.36 fold enrichment (6-mer frequency, TF over GST control)	1.35 fold enrichment (6-mer frequency, TF over GST control)	1.31 fold enrichment (6-mer frequency, TF over GST control)	1.26 fold enrichment (6-mer frequency, TF over GST control)	1.39 fold enrichment (6-mer frequency, TF over GST control)	1.4 fold enrichment (6-mer frequency, TF over GST control)	1.27 fold enrichment (6-mer frequency, TF over GST control)
